Experimental data published in PubChem BioAssay.
The source made the active and inactive calls.

Experiments:
[1] = system: Plasmodium falciparum Sir2 (PF13_0152, Sir2A); assay: pfSir2 binders on small-molecule microarrays, primary screen, biochemical, small-molecule microarray, 635 nm fluorescence (AID 1098); conditions: small-molecule microarray binding, fluorescence 635 nm; higher = more signal;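 also: score merges spot fluorescence intensity with its signal-to-noise ratio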
[2] = small-molecule microarray binders of probe aDKK1, primary screen, biochemical, biotinylated probe, 635/667 nm fluorescence (AID 1099); conditions: higher = more signal;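 also: score merges 667nm spot fluorescence with signal to noise across triplicate slides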
[3] = small-molecule microarray binders of probe aCHRDL2, primary screen, biochemical, biotinylated probe, 635/667 nm fluorescence (AID 1100); conditions: higher = more signal
[4] = splicing luciferase reporter signal modulators, primary screen, spliceosome inhibition project, cell-based, HEK293, splice +/- reporter (AID 1101); conditions: luminescence, 24 h, higher = more signal, called active from +8 up or from −8 down;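 also: HEK293 cells carrying a splicing-competent luciferase reporter gene; test concentration not given here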
[5] = biological target: Fibroblast growth factor 10 (Homo sapiens) (UniProt O15520); assay: FGF10 binders on small-molecule microarrays, primary screen, biochemical, small-molecule microarray, 635 nm fluorescence (AID 1102); conditions: FGF10 binding, fluorescence 635 nm, higher = more signal
[6] = system: glycogen synthase kinase-3 (GSK3A per assay name; protocol says GSK3B); assay: GSK3 binders on small-molecule microarrays, primary screen, biochemical, small-molecule microarray, 635 nm fluorescence, GSK3A (AID 1103); conditions: small-molecule microarray binding, fluorescence 635 nm; higher = more signal; also: the record names both GSK3A and GSK3B
[7] = biological target: Epidermal growth factor receptor (Homo sapiens) (UniProt P00533); assay: EGFR binders on small-molecule microarrays, primary screen, biochemical, small-molecule microarray, 635 nm fluorescence (AID 1104); conditions: EGFR binding, higher = more signal;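 also: score merges 667 nm emission intensity with spot signal to noise over triplicate slides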
[8] = biological target: Follistatin-related protein 3 (Homo sapiens) (UniProt O95633); assay: FSTL3 binders on small-molecule microarrays, primary screen, biochemical, small-molecule microarray, 635 nm fluorescence (AID 1105); conditions: FSTL3 binding, higher = more signal;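 also: score merges emission near 667 nm and signal to noise per printed spot across three slides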
[9] = biological target: Dickkopf-related protein 1 (Homo sapiens) (UniProt O94907); assay: DKK1 binders on small-molecule microarrays, primary screen, biochemical, small-molecule microarray, 635 nm fluorescence scan (AID 1106); conditions: DKK1 binding, higher = more signal;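 also: score merges emission near 667 nm with signal to noise over three replicate slides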
[10] = system: Inhibin beta A chain (activin A); assay: INHBA (activin A) binders on microarrays, primary screen, biochemical, small-molecule microarray, 635 nm fluorescence scan (AID 1107); conditions: small-molecule microarray binding, higher = more signal;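 also: mouse activin A protein probed at 4.33 µg/mL on printed slides; score merges bound-protein fluorescence near 667 nm with spot signal-to-noise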
[11] = system: Human papillomavirus type 1a protein E7 (residues 44-93); assay: HPV1a E7 fragment binders on microarrays, primary screen, biochemical, small-molecule microarray, residues 44-93, 635 nm fluorescence (AID 1108); conditions: small-molecule microarray binding, fluorescence 635 nm; higher = more signal;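 also: E7 fragment applied at 1 µg/mL in TBST for 1 h at 4 C; score combines spot fluorescence with its signal to noise ratio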
[12] = modulators of HCV replicon luciferase signal, primary screen, HCV replication inhibitor project, Huh7 cells, luciferase reporter (AID 1109); conditions: 48 h, higher = more signal;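 also: huh7 hepatoma cells harbouring a luciferase neomycin HCV replicon reporter; luciferase luminescence as measure of HCV replicon replication; test concentration not given here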
[13] = biological target: Left-right determination factor 2 (Homo sapiens) (UniProt O00292); assay: LEFTY2 binders on small-molecule microarrays, primary screen, biochemical, small-molecule microarray, 635 nm fluorescence scan (AID 1110); conditions: LEFTY2 binding, higher = more signal
[14] = biological target: Calmodulin-1 (Homo sapiens) (UniProt P0DP23); assay: CALM1 binders on microarrays, EGTA buffer, profiling panel, biochemical, small-molecule microarray, Cy5-labelled CALM1 (AID 1111); conditions: Cy5-CALM1 binding fluorescence, higher = more signal;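 also: labelled calmodulin applied in Tris saline Tween buffer holding calcium plus EGTA and DTT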
[15] = biological target: Calmodulin-1 (Homo sapiens) (UniProt P0DP23); assay: calcium-bound CALM1 binders on microarrays, profiling panel, artefact control for SMM control-protein annotation, biochemical, small-molecule microarray, Cy5-labelled CALM1, plus calcium (AID 1112); conditions: Cy5-CALM1 binding fluorescence, higher = more signal;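 also: score merges spot fluorescence with signal to noise from triplicate slides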
[16] = small-molecule microarray binders of probe aWnt5a, primary screen, biochemical, biotinylated probe, 635/667 nm fluorescence (AID 1113); conditions: higher = more signal;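 also: score merges 667 nm fluorescence intensity with signal-to-noise per printed feature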
[17] = small-molecule microarray binders of probe aShh, primary screen, biochemical, biotinylated probe, 635/667 nm fluorescence (AID 1114); conditions: higher = more signal;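 also: probe is biotin-labelled aShh protein from a stem cell growth factor screen; measures binding of labelled protein to compounds printed on the slide; score merges feature fluorescence at 667 nm with signal-to-noise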
[18] = small-molecule microarray binders of probe aNog, primary screen, biochemical, biotinylated probe, 635/667 nm fluorescence (AID 1115); conditions: higher = more signal;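 also: probe is biotinylated aNog protein used at 0.15 µg/mL for 1 h at 4 C; z-score combines 667 nm fluorescence of each spot with its signal to noise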
[19] = biological target: Torsin-1A-interacting protein 1 (Homo sapiens) (UniProt Q5JTV8); assay: LAP1 binders from COS7 cell lysate, primary screen, small-molecule microarray, 635/667 nm fluorescence (AID 1116); conditions: COS7-hLAP1 lysate binding, 635 nm fluorescence, higher = more signal
[20] = biological target: Alpha-bungarotoxin (Bungarus multicinctus) (UniProt P60615); assay: alpha-bungarotoxin binders on microarray, profiling panel, artefact control for SMM control protein annotation, biochemical, small-molecule microarray, Alexa647 label, 635/667 nm fluorescence (AID 1117); conditions: alpha-BTX-A647 binding fluorescence, higher = more signal
Chain of Alpha-bungarotoxin (Bungarus multicinctus) (P60615 whole entry, looked up): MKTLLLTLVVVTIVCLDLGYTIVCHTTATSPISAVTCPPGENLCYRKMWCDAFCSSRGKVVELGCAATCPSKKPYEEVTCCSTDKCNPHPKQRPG

Chain of Dickkopf-related protein 1 (Homo sapiens) (O94907 whole entry, looked up): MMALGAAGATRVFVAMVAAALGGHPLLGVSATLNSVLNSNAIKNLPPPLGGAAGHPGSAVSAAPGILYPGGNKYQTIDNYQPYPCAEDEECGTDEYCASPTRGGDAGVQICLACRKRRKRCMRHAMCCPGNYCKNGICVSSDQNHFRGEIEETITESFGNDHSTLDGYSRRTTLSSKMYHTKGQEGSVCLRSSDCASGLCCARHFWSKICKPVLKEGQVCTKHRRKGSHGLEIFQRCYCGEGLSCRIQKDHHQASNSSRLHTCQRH
Chain of Torsin-1A-interacting protein 1 (Homo sapiens) (Q5JTV8 whole entry, looked up): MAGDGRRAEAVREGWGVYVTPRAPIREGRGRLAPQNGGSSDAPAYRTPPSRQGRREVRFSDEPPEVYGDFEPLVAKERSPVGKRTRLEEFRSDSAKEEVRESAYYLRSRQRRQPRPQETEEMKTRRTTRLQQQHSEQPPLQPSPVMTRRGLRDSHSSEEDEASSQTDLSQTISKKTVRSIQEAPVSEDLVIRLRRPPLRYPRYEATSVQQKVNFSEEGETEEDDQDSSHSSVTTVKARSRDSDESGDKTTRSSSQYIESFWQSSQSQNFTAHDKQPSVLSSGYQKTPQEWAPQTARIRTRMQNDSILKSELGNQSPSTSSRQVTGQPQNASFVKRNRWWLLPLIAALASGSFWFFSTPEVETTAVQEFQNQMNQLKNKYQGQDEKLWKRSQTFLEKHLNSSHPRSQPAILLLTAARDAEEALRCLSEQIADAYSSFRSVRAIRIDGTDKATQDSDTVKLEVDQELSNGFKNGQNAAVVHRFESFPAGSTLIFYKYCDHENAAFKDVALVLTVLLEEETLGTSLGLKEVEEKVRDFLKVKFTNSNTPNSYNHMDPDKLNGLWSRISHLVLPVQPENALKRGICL
Chain of Follistatin-related protein 3 (Homo sapiens) (O95633 whole entry, looked up): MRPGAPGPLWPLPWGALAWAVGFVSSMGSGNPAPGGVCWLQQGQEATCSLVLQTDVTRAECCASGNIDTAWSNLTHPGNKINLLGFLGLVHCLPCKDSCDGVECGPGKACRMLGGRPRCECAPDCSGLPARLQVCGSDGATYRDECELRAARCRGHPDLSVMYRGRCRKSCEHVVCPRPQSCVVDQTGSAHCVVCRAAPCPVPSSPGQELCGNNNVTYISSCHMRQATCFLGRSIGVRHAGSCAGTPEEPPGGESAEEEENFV
Chain of Left-right determination factor 2 (Homo sapiens) (O00292 whole entry, looked up): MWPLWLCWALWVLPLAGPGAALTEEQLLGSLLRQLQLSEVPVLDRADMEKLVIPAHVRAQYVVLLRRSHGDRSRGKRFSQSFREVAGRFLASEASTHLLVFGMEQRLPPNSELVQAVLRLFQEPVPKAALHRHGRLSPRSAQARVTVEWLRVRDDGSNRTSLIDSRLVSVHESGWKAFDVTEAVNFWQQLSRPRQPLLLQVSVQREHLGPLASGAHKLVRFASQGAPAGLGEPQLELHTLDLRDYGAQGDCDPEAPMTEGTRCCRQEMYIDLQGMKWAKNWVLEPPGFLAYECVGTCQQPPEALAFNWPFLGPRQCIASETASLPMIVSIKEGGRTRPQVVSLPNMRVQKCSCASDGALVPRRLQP
Chain of Epidermal growth factor receptor (Homo sapiens) (P00533 whole entry, looked up): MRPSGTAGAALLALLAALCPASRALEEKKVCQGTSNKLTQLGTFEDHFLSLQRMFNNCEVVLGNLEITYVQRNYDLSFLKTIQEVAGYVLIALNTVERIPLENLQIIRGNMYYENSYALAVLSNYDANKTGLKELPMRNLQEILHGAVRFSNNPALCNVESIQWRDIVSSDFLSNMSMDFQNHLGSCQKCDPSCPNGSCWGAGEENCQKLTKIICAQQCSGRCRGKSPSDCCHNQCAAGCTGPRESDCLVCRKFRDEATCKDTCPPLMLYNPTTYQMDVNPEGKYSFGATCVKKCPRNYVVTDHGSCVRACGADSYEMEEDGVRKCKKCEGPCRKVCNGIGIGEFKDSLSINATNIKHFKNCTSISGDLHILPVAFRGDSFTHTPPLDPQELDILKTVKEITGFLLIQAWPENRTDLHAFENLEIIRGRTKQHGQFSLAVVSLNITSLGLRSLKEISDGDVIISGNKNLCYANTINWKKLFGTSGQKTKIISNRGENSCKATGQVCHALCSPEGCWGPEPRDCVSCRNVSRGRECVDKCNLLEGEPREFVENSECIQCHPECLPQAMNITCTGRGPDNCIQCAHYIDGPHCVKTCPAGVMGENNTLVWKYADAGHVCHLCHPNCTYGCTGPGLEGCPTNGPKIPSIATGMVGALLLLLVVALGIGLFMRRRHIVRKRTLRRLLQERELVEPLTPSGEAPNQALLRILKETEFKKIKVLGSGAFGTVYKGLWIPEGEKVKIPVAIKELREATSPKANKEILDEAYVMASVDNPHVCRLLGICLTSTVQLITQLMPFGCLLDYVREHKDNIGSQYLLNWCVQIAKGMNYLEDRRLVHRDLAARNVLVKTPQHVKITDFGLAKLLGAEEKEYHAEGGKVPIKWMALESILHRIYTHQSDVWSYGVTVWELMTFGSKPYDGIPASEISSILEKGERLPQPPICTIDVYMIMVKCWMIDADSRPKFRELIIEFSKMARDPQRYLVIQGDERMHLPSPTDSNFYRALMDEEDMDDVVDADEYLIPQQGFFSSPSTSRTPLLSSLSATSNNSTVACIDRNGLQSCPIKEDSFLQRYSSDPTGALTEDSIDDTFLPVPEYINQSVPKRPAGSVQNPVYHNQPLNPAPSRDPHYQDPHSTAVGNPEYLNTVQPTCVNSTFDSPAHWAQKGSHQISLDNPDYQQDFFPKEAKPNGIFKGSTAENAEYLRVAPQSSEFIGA
Chain of Fibroblast growth factor 10 (Homo sapiens) (O15520 whole entry, looked up): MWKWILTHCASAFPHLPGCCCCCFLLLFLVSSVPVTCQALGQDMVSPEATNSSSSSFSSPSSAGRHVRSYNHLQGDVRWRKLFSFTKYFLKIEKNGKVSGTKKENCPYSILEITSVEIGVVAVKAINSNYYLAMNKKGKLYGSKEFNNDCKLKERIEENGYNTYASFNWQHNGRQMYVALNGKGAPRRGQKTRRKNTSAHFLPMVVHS

Compound | composite z-score [1] | composite z-score [2] | composite z-score [3] | z-score [4] | composite z-score [5] | composite z-score [6] | composite z-score [7] | composite z-score [8] | composite z-score [9] | composite z-score [10] | composite z-score [11] | z-score [12] | composite z-score [13] | composite z-score [14] | composite z-score [15] | composite z-score [16] | composite z-score [17] | composite z-score [18] | composite z-score [19] | composite z-score [20]
[N-]=[N+]=NCc1ccccc1[C@H]1OC(c2ccc(OCCCO)cc2)=N[C@@]1(Cc1ccccc1N=[N+]=[N-])C(=O)O | 1.07 | 1.08 | 0.904 | 0.258 (inactive) | 0.716 | 1.03 | -0.0317 | 0.783 | -0.107 | 0.987 | 1.41 | -0.304 | -0.0361 | 1.82 | 0.83 | -0.0161 | 0.385 | 0.19 | 0.765 | 1.98
COc1ccc(-c2cc3c(c(CCc4ccccc4)n2)[Si](C(C)C)(C(C)C)O[C@H]3c2ccccc2)cn1 | -0.576 | 0.0477 | -0.12 | -0.879 (inactive) | 0.332 | -0.237 | -0.0109 | 0.362 | -0.0079 | 0.343 | -0.38 | -1.8 | 0.0069 | -0.0526 | -0.517 | -0.12 | -0.0192 | -0.158 | -0.309 | 0.31
COC(=O)[C@@]1(Cc2ccc(F)cc2)[C@H]2c3cc(C(=O)N4CCCC4)n(CCSCCO)c3C[C@H]2CN1C(=O)c1ccccc1 | 1.33 | 1.02 | 1.22 | -2.25 (inactive) | 0.26 | -0.273 | -0.707 | -0.803 | -0.957 | 1.06 | 1.2 | -1.24 | -0.721 | 1.34 | 0.318 | 0.0914 | 1.08 | 1.56 | 0.403 | 0.566
CC(CO)N1C(=O)[C@@H]2[C@H]3C(=O)OCC=C[C@H]3OC23C=CCN(c2ccc4ccccc4c2)C(=O)[C@@H]13 (stereo not given in full) | -0.893 | -0.0682 | 0.725 | 0.445 (inactive) | -0.916 | -1.56 | -1.64 | -1.66 | -1.83 | -1.18 | -1.55 | -0.418 | -2.64 | -0.505 | 0.0117 | -0.174 | -0.0035 | 0.474 | -1.14 | -0.674
C=CCOC(=O)[C@@H]1[C@H]2C(=O)O[C@H](c3ccccc3)[C@H](c3ccccc3)N2[C@H](c2ccc(OCCOC(=O)[C@H]3C[C@H]4C(=O)N[C@@H](CCCCN(C)C)C(=O)N4[C@H]3c3cccc(OCCO)c3)cc2)[C@@]12C(=O)Nc1ccccc12 | 0.938 | 0.342 | 0.707 | 0.0554 (inactive) | -0.515 | 0.602 | -0.632 | -0.335 | -0.679 | 0.0981 | 0.313 | -0.772 | -1.19 | 0.12 | 0.177 | -0.033 | 0.584 | 0.511 | 0.518 | 0.175
[N-]=[N+]=NCc1ccccc1C[C@@]1(C(N)=O)N=C(c2ccc(OCCCO)cc2)O[C@@H]1c1ccccc1N=[N+]=[N-] | 1.51 | 0.747 | 1.13 | -0.397 (inactive) | 0.839 | 1.19 | -0.547 | -0.239 | -0.38 | -0.217 | 1.05 | -0.489 | -0.654 | 1.09 | 0.237 | 0.0088 | 0.199 | -0.561 | 1.71 | 0.775
COCCCNC(=O)[C@@]1(Cc2ccccc2I)c2ccccc2C(=O)N(C2CCCCC2)[C@H]1c1ccc(CO)cc1 | 1.25 | 0.015 | 0.445 | -0.235 (inactive) | 0.973 | 0.681 | -0.0802 | 0.0553 | 0.249 | 0.123 | 1.13 | -1.45 | -0.418 | 0.634 | 0.305 | -0.0061 | 0.313 | -0.417 | 1.57 | 1.19
COc1ccc([Si](C)(C)[C@H]2[C@H](CC(=O)N3CCC[C@H]3CO)O[C@@]3(C(=O)N(Cc4cccc(N5CCCCC5=O)c4)c4ccccc43)[C@@H]2C)cc1 | 1.01 | -0.297 | -0.441 | 1.06 (inactive) | 1.3 | 1.21 | 0.532 | 1.26 | 0.823 | 0.248 | 1.3 | -2.54 | 0.854 | 0.733 | 0.222 | -0.101 | 0.396 | 0.381 | 1.06 | 1.22
COCCOC(=O)N1C(=O)[C@@]2(c3cc(C#CCC(C(=O)OC)C(=O)OC)ccc31)[C@H](C(=O)N1CCc3cc(OC)c(OC)cc3C1)[C@H]1C(=O)O[C@H](c3ccccc3)[C@H](c3ccccc3)N1[C@@H]2c1ccccc1OCCO | 0.496 | -0.381 | -0.162 | -0.606 (inactive) | 1.18 | 1.31 | 1.01 | 1.38 | 1.19 | 1.02 | 1.36 | -1.61 | 1.07 | 0.965 | -0.226 | -0.0125 | 1.57 | -0.512 | 1.03 | 0.774
C=CCNC(=O)[C@H]1[C@@H]2C(=O)O[C@@H](c3ccccc3)[C@@H](c3ccccc3)N2[C@@H](c2ccc(OCCO)cc2)[C@]12C(=O)Nc1ccc(C#Cc3ccc(OC)cc3)cc12 | 1.34 | 0.626 | 0.632 | -0.258 (inactive) | 1.23 | 1.33 | 0.486 | 1.17 | 0.736 | -0.274 | 1.02 | -2.18 | 0.699 | 0.573 | 0.787 | 0.104 | 0.465 | -0.403 | 1.1 | 1.71
CCCC[C@@H](O)C1=C(C)Cn2c(=O)n(-c3ccccc3)c(=O)n2[C@H]1CO | -0.0833 | -0.526 | -0.487 | -1 (inactive) | 0.132 | -0.349 | 0.0431 | -0.265 | 0.0869 | 0.146 | -0.867 | 0.384 | 0.0031 | -0.737 | -0.122 | -0.117 | -0.221 | 0.115 | 0.105 | -0.409
